EBI2 antag = antagonists of human EBI2 receptor. P32249. EBI2 beta-arrestin recruitment, luminescence, 7a,25-OHC stimulated. inhibition, % at 5 µM. 0.81% of 360,000 active; in the data active = inhibition above about 38%;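 note: enzyme fragment complementation signal reports receptor beta-arrestin coupling in cells; 0% = agonist plus DMSO wells and 100% = wells without agonist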
Target sequence (P32249 whole entry, looked up, the tested form may be a part): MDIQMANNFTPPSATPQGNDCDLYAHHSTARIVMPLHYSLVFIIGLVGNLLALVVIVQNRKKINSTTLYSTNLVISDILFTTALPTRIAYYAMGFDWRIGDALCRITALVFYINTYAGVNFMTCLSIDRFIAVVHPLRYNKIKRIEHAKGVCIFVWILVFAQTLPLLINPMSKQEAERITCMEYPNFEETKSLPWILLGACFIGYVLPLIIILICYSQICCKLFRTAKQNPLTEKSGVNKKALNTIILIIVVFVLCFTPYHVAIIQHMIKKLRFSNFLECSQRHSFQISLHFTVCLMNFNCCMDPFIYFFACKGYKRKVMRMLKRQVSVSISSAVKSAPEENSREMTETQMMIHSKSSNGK
SENP8 block-1 = SENP8 protease inhibition | Q96LD8 | purified SENP8, Z-RLRGG-aminoluciferin cleavage, luminescence | inhibition, % at 10 µM | 1.2% of 330,000 active; in the data active = inhibition above about 50%
Target sequence (Q96LD8 whole entry, looked up): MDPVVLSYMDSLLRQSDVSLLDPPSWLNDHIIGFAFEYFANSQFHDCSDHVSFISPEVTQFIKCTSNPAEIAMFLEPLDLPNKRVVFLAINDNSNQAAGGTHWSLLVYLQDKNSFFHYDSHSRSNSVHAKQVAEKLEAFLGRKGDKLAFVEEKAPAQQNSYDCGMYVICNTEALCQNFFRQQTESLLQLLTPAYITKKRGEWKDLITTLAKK
SENP6 inh = SENP6 protease inhibition. Recombinant SENP6 catalytic domain, aminoluciferin luminescence. inhibition, % at 10 µM. 1.8% of 330,000 active. AID 2599;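 active = inhibition above about 50% at the single tested dose, limit read from the data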;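 note: plate controls were DMSO wells with enzyme for no effect and DMSO wells lacking enzyme for full effect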
AHR activator = activators of human aryl hydrocarbon receptor. AHR-responsive luciferase reporter cells, luminescence. activation, % at 5 µM. 2.5% of 320,000 active; in the data active = activation above about 47%;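 note: 0% = vehicle wells and 100% = reference agonist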
SENP8 block-2 = blocks human SENP8 cleavage of Nedd8 substrate; recombinant SENP8, Nedd8 substrate fluorescence; Q96LD8; 0.64% of 360,000 active; inhibition, % at 20 µM; in the data active = inhibition mostly above about 40%, no sharp cut-off; inactive = mostly below about 27%
SENP7 block = blocks the human protease SENP7; Q9BQF6; recombinant SENP7, Z-RLRGG-aminoluciferin luminescence, 40 min; inhibition, % at 5 µM; 1.5% of 330,000 active;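 active = inhibition above about 50% at the single test dose, limit read from the data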;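 note: plate controls were DMSO with enzyme for no effect and no enzyme buffer wells for full effect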
EBI2 conf = confirmation of human EBI2 receptor antagonists | shares compounds with EBI2 antag | EBI2 beta-arrestin luminescence, 7a,25-OHC antagonism | inhibition, % at 5 µM | 29% of 2,400 active | AID 651997;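 active = inhibition of at least 50%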
EBI2 ag = EBI2 agonism counter-screen; AID 652000; shares compounds with EBI2 antag; EBI2-expressing cells, agonist mode, luminescence, 60 min; 0% vehicle, 100% 7α,25-dihydroxycholesterol control; 2,400 tested, under 10 active; activation, % at 5 µM;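 active = activation of at least 50%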
bGal cs = counter-screen for EBI2 antagonists: E. coli beta-galactosidase inhibition; shares compounds with EBI2 antag; purified beta-galactosidase, luminescent Galacton Star, 15 min; inhibition, % at 5 µM; 1% of 2,400 active; AID 652176;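 active = replicate-average signal at least 3 plate SD below neutral wells, shown as high inhibition, flagging enzyme-inhibiting false positives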;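 note: 0% = DMSO wells with enzyme and 100% = wells lacking enzyme; higher means stronger loss of beta-gal luminescence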
Active calls of the source: *; i = inactive; nt = no result given. Hits are enriched below; roughly 5% of the tested compounds scored in any of these assays.

SMILES	EBI2 antag	SENP8 block-1	SENP6 inh	AHR activator	SENP8 block-2	SENP7 block	EBI2 conf	EBI2 ag	bGal cs
O=C(Nc1ccc(Cl)cc1)N1CCC(c2nc(-c3ccc(F)cc3)no2)CC1	53*	-14	-16	3	10	-11	33	2	7
Cc1ccc2c(c1)-c1c(cnn1CC(=O)N(Cc1ccco1)C1CCCCC1)CO2	47*	1	-6	0	14	8	29	1	2
O=C(/C=C/c1ccc(O)c([N+](=O)[O-])c1)c1ccc2ccccc2c1	9	8	10	7	40	-25	nt	nt	nt
COc1ccc(/C=C/C(=O)N2CCN(S(=O)(=O)c3ccccc3Br)CC2)cc1OC	74*	-15	-6	-1	-154	-12	49	-2	-12
O=C(c1ccccc1)N1CCN(C(=O)c2cc3ccccc3o2)CC1	70*	-2	-5	0	18	-1	55*	2	9
C=CCn1c(=N)n(CC(=O)OCC)c2ccccc21	-4	-3	-5	0	25	2	nt	nt	nt
N#Cc1c(-c2ccccc2)c(-c2ccccc2)nn(CC(=O)NNC(=O)Nc2ccc(Cl)c(Cl)c2)c1=O	79*	0	-19	3	-75	3	22	1	7
Cc1cc2ccccc2c(=O)[nH]1	-10	1	-2	-3	-62	-1	nt	nt	nt
COc1ccccc1N1CCN(C(=O)/C=C/c2ccc3c(c2)OCO3)CC1	78*	-9	0	4	-18	13	56*	-1	-9
CSc1ccc(CCNC(=O)c2ccc(CS(=O)Cc3ccc(Cl)cc3)o2)cc1 (stereo unspecified)	54*	-1	3	0	6	-3	7	0	-12
Cc1ccc(CNC(=O)C2CCC(CNS(=O)(=O)c3cccc4cccnc34)CC2)cc1 (stereo unspecified)	50*	-2	6	2	5	-2	39	-1	-10
CNn1cnc2ccsc2c1=O	0	-2	-13	0	16	8	nt	nt	nt
COc1cccc(/C=C/C(=O)N2CCN(S(=O)(=O)c3ccccc3)CC2)c1OC	45*	-1	-5	10	-251	5	20	0	3
CCn1c(-c2ccccc2Cl)nn(CC(=O)Nc2cc(Cl)ccc2Cl)c1=S	13	2	-5	1	18	17	nt	nt	nt
CCc1ccc(C2CC(c3ccc(Cl)cc3)=NNC2=O)cc1 (stereo unspecified)	61*	-2	-15	2	0	3	48	1	0
Cc1ccc(C2=CC(=O)C[C@H](c3ccc4c(c3)OCO4)C2)cc1	48*	0	-17	40	14	7	37	1	10
Cc1ccc(OCC(=O)N2CCN(c3nnc(-c4ccccc4)c4ccccc34)CC2)cc1	90*	-15	-14	-6	14	0	86*	0	9
COc1cccc(NC(=O)C(C)C)c1	1	4	-15	3	8	4	nt	nt	nt
CCOc1cc(N2CCOCC2)c(OCC)cc1NC(=O)CSc1ncccn1	-6	0	8	-1	7	3	nt	nt	nt
c1ccc2c(c1)[nH]c1c(N3CCSCC3)ncnc12	4	7	5	42	-300	5	nt	nt	nt
CC1CCN(CCCNC(=O)C2CCN(S(=O)(=O)N3CCCCC3)CC2)CC1	-9	-5	-16	0	8	-3	nt	nt	nt
Cc1ccccc1N/N=C1\CCCNC1=O	-5	-20	4	-5	23	0	nt	nt	nt
O=C(c1cc2ccccc2o1)N1CCN(S(=O)(=O)c2ccc(F)c(F)c2F)CC1	89*	8	4	0	10	-1	71*	1	3
COc1ccc(-n2c(COc3ccccc3)nnc2SCC(N)=O)cc1	49*	-2	-11	7	6	1	3	-1	-11
CC(=O)c1nn(-c2ccc(Cl)cc2)cc1C(=O)c1ccc(C)cc1	88*	4	-3	1	6	0	51*	1	9
SMILES	EBI2 antag	SENP8 block-1	SENP6 inh	AHR activator	SENP8 block-2	SENP7 block	EBI2 conf	EBI2 ag	bGal cs
CCCCN1C(=O)Cc2c1nc(N)c1c(N)nc(N(CCC)CCC)c(C#N)c21	13	nt	nt	2	-327	nt	nt	nt	nt
O=C(COc1ccc2ccccc2c1)N1CCN(C(=O)c2cccnc2)CC1	78*	-2	-2	9	15	4	64*	-1	-16
NC(=O)[C@@H]1CC2(CC(c3cccc(NC(=O)COc4ccc(Cl)cc4)c3)=NO2)CN1C(=O)COc1ccc(Cl)cc1 (stereo partly specified)	53*	-8	-17	5	9	-4	24	-1	-18
Cc1ccc(C(=O)N2CCC(C(=O)c3ccc(F)cc3)CC2)cc1	52*	nt	nt	nt	19	nt	50*	1	1
COc1ccc(/C=N/N2CCN(c3ccccc3OC)CC2)cc1OC	0	3	3	-4	8	-10	nt	nt	nt
CC/C(O)=C1\C(=O)CC(c2ccccc2)CC1=NCCC(=O)O (stereo unspecified)	-7	-4	2	-2	4	-5	nt	nt	nt
O=C(/C=C/c1ccc(F)cc1)NNC(=O)CCN1CCN(Cc2ccccc2)CC1	42*	-5	-14	7	-6	-8	5	0	5
O=[N+]([O-])c1ccccc1/C=N\N1CCN(Cc2ccccc2Cl)CC1	3	-7	15	-1	14	-6	nt	nt	nt
O=C(NCc1ccc(Cl)cc1)C1CCN(C(=O)c2ccc(Cl)cc2)CC1	45*	-10	-12	nt	4	-7	26	0	11
CN(C)C(=O)c1cccc(-c2cnc3c(NC=O)cc(-c4ccccc4N(C)C)cn23)c1	-4	nt	nt	nt	-168	nt	nt	nt	nt
Oc1[nH]c2ccccc2c1N=Nc1ccccn1	13	nt	nt	nt	21	nt	nt	nt	nt
CSc1c(C#N)c(N)nc2sc(C(=O)c3ccc(Cl)c(Cl)c3)c(N)c12	nt	6	-2	11	nt	6	nt	nt	nt
Cc1cc(C)c2cc(C#N)c(NCCCN)nc2c1	3	nt	nt	nt	-437	nt	nt	nt	nt
COC(=O)C1CCN(C(=O)/C=C/c2ccccc2)CC1	66*	-5	-2	7	13	-2	50*	0	7
O=C(c1ccc(NS(=O)(=O)c2cccs2)cc1)N1CCOCC1	2	-4	-9	-1	-2	-5	nt	nt	nt
O=C(NCc1ccc(Cl)cc1)N1CCN(S(=O)(=O)c2ccccc2)CC1	45*	1	-4	4	5	4	25	0	9

Assay outcomes (PubChem BioAssay)
